Measured values reported in PubChem BioAssay AID977621 (Broad Institute, 2014).
Screen size: about 1,900 compounds; fewer than 10 were called active. Inconclusive results (about 6%) are left out.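 The calls were made as follows: active = Wild-type ribosome reporter drop at least double the humanized mutant ribosome reporter drop, growth loss under a set limit; inconclusive = no clear call, values can overlap the other calls; inactive = the rest.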 These entries were drawn from the full list.

Assay: wild-type E. coli growth inhibition versus H69 humanized strain – H69 mutant RFP, wild-type GFP, cherry-pick, dose response (AID 977621);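 also: wild-type GFP and H69 mutant RFP strains grown together 50/50 in each well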
Conditions: fluorescence, 24 h; series mostly up to 50 µM

outcome, inactive:
O=C(Nc1cccc(Cl)c1)N1C[C@@H]2[C@H](c3ccccc31)[C@H](CO)N2Cc1ccncc1
CNC(=O)c1ccsc1NC(=O)c1ccc(S(=O)(=O)N2CCc3ccccc32)cc1
Cc1ccccc1S(=O)(=O)NC(=O)C1(C)CCN1C(=O)C1(c2ccc(Cl)cc2)CC1 (configuration not stated)
CCc1c(N=O)c(-c2ccccc2)n(O)[n+]1[O-]
CCc1cc2cc(OC)ccc2nc1SCC(=O)Nc1cc(OC)c(OC)cc1C(=O)O
CC1CCCC(NC(=O)COC(=O)[C@@H]2CC(O)CN2S(=O)(=O)c2ccc3c(c2)OCCO3)C1C (some centres not stated)
Cn1cc(CCC(=O)NCc2ccc3c(c2)OCO3)c2ccccc21
C[C@@H](Nc1nc(-c2ccccc2)nc2c1oc1ccccc12)C(=O)O
CC(=O)Nc1ccc(CNc2nc(NCCN(C)C)nc3cc(-c4ccccc4)sc23)cc1
Fc1cccc(Cl)c1CSc1ccc(-c2ccco2)nn1
Cc1ccc(C(=O)NCC(=O)OCC(=O)Nc2cccc(S(=O)(=O)N3CCCC3)c2)cc1C
Cc1cc(C)cc(NC(=O)c2cccc(NC(=O)C3C4CC5OC(=O)C3C5C4)c2)c1 (configuration not stated)
Cc1ccc(OCCCC(=O)NC(C)c2ccccc2)c(C)c1 (configuration not stated)
Cc1nn(C(C)(C)C)c(OC(=O)CC(C)C)c1S(=O)(=O)c1ccccc1
O=C(NCCc1csc(-c2ccccc2)n1)c1ccccc1F
Cc1cccc(NC(=O)c2nc(S(=O)(=O)Cc3ccccc3)ncc2Cl)c1
Cc1ccc(-c2c[n+](CC(=O)Nc3ccccc3)c3n2CCC3)cc1
COc1ccc(C(C)=O)cc1COc1ccc(Cl)c(C)c1
COc1cccc(S(=O)(=O)N2CCCCN3[C@H](C2)[C@H](c2ccc(C#CC(C)C)cc2)[C@@H]3CO)c1
COc1ccc2c(c1)c1ncn(Cc3ccccn3)c(=O)c1n2C
O=C(Nc1nnc(Cc2ccc(Cl)cc2)s1)c1ccncc1
Cc1ccc2c(N)c(C(=O)c3ccccc3)sc2n1
Cc1onc(-c2ccccc2Cl)c1C(=O)OCC(=O)c1ccccc1
COc1ccc(CN(C)C[C@H]2Oc3ccc(NS(=O)(=O)c4ccc(Cl)cc4)cc3CC(=O)N([C@@H](C)CO)C[C@H]2C)cc1
Cc1ccc(F)c(NC(=O)CCOc2ccccc2C)c1
COc1ccccc1N1CCN(Cc2ccc(OC)c3ccccc23)CC1
CC1CCCN(c2ccc(C(=O)NCCc3ccccc3)cn2)C1 (configuration not stated)
COc1ccc(C2=NN(C(=O)c3cccnc3)C(c3ccccc3)C2)cc1 (configuration not stated)
Cc1ncoc1C(=O)NCCC(c1ccccc1)c1ccccc1
OCCN(Cc1ccccc1)Cc1ccc(Cl)cc1
Cc1ccccc1-n1nnnc1SCCCC(=O)c1ccc(F)cc1
CCN(CC)C(=O)c1sc2nc(-c3ccccc3)ccc2c1N
CCn1c(NC(=O)c2nn(C)cc2Br)nc2ccccc21
Cc1ccc(S(=O)(=O)N2CC(=O)Nc3ccccc32)cc1C
COC(=O)c1cc(C)sc1NC(=O)CC1Nc2ccccc2NC1=O (configuration not stated)
O=C(NCCc1ccccc1)c1cccc(NC(=O)c2ccccc2)c1
C[C@@H]1CN([C@@H](C)CO)C(=O)c2cc(NS(=O)(=O)c3ccccc3)ccc2O[C@@H]1CN(C)Cc1ccc(C(=O)Nc2ccccc2N)cc1
